Source: PubChem BioAssay AID1159580 (chemical genetic matrix, 2015)
About 2,000 (36%) of roughly 5,500 compounds were called active. Another 18% or so got no clear call; they are omitted. Cut-off read from the data, not from the text of the source: active = normalized growth mostly below about 0.91 (no sharp cut-off); inconclusive = no clear call, values can overlap the other calls; inactive = mostly above about 0.92. Some of the results follow.

Experiment: chemical genetic growth profiling, strain panel (AID 1159580);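 note: tested at 20 µM; growth read once vehicle control cultures reached saturation at 30 °C; 1 = growth at the plate median or of vehicle wells; lower values mean less growth of the strain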
Conditions: S. cerevisiae deletion strains, growth OD

Measured: normalized growth

O=C(Nc1ccc(Cl)cc1)O/N=C\c1ccn(-c2ccccc2)n1
active: locus YHR030C, strain SLT2, active compounds read low 0.611 | locus YHR205W, strain SCH9, active compounds read low 0.559 | locus YJR066W, strain TOR1 (second series), active compounds read low 0.605 | locus YLR113W, strain HOG1, active compounds read low 0.6 | locus YPL256C, strain CLN2, active compounds read low 0.662
inactive: locus YAR019C, strain CDC15, active compounds read low 0.958 | locus YBL105C, strain PKC1, active compounds read low 0.963 | locus YBR135W, strain CKS1, active compounds read low 0.95 | locus YBR136W, strain MEC1, active compounds read low 0.937 | locus YBR160W, strain CDC28, active compounds read low 0.962 | locus YDL017W, strain CDC7, active compounds read low 0.971 | locus YDL028C, strain MPS1, active compounds read low 0.955 | locus YDL101C, strain DUN1, active compounds read low 0.975 | locus YDL108W, strain KIN28, active compounds read low 0.941 | locus YDL132W, strain cdc53, active compounds read low 0.954 | locus YDL214C, strain PRR2, active compounds read low 0.8 | locus YDR052C, strain DBF4, active compounds read low 0.982 | locus YDR054C, strain cdc34, active compounds read low 0.952 | locus YDR226W, strain ADK1, active compounds read low 0.965 | locus YDR477W, strain SNF1, active compounds read low 0.859 | locus YER123W, strain YCK3, active compounds read low 0.811 | locus YER133W, strain GLC7, active compounds read low 0.882 | locus YFL009W, strain cdc4, active compounds read low 0.961 | locus YFL029C, strain CAK1, active compounds read low 0.955 | locus YFR003C, strain YPI1, active compounds read low 0.96 | locus YFR019W, strain FAB1, active compounds read low 0.956 | locus YFR028C, strain CDC14, active compounds read low 0.953 | locus YGR040W, strain KSS1, active compounds read low 0.876 | locus YGR052W, strain FMP48, active compounds read low 0.845 | locus YGR092W, strain DBF2, active compounds read low 0.775 | locus YHR079C, strain IRE1, active compounds read low 0.654 | locus YHR082C, strain KSP1, active compounds read low 0.835 | locus YIL147C, strain SLN1, active compounds read low 0.953 | locus YJL095W, strain BCK1, active compounds read low 0.738 | locus YJL128C, strain PBS2, active compounds read low 0.877 | locus YJL157C, strain FAR1, active compounds read low 0.857 | locus YJR016C, strain ILV3, active compounds read low 0.961 | locus YJR066W, strain TOR1, active compounds read low 0.834 | locus YKL048C, strain ELM1, active compounds read low 0.886 | locus YKL067W, strain YNK1, active compounds read low 0.82 | locus YKL101W, strain HSL1, active compounds read low 0.798 | locus YKL193C, strain SDS22, active compounds read low 0.948 | locus YKL203C, strain TOR2, active compounds read low 0.947 | locus YLR133W, strain CKI1, active compounds read low 0.829 | locus YLR403W, strain SFP1, active compounds read low 0.87 | locus YML070W, strain DAK1, active compounds read low 0.804 | locus YMR001C, strain CDC5, active compounds read low 0.95 | locus YMR205C, strain PFK2 (second series), active compounds read low 0.779 | locus YMR277W, strain FCP1, active compounds read low 0.948 | locus YNL006W, strain LST8, active compounds read low 0.954 | locus YNL020C, strain ARK1, active compounds read low 0.782 | locus YNL161W, strain CBK1, active compounds read low 0.97 | locus YNL183C, strain NPR1, active compounds read low 0.732 | locus YNL207W, strain RIO2, active compounds read low 0.954 | locus YNL222W, strain SSU72, active compounds read low 0.946 | locus YNL307C, strain MCK1 (second series), active compounds read low 0.785 | locus YOL078W, strain AVO1, active compounds read low 0.956 | locus YOL136C, strain PFK27, active compounds read low 0.797 | locus YOR061W, strain CKA2, active compounds read low 0.875 | locus YOR119C, strain RIO1, active compounds read low 0.929 | locus YOR231W, strain MKK1, active compounds read low 0.688 | locus YOR329C, strain SCD5, active compounds read low 0.954 | locus YPL031C, strain PHO85, active compounds read low 0.851 | locus YPL153C, strain RAD53, active compounds read low 0.885 | locus YPL204W, strain HRR25, active compounds read low 0.869 | locus YPL209C, strain IPL1, active compounds read low 0.959 | locus YPR025C, strain CCL1, active compounds read low 0.953 | locus YPR106W, strain ISR1, active compounds read low 0.937 | locus YPR111W, strain DBF20, active compounds read low 0.929 | strain NNK1, active compounds read low 0.903 | strain TSCII, active compounds read low 0.95

CS(=N)(=O)CC[C@H](N)C(=O)O (some centres not stated)
inactive: locus YAL013W, strain DEP1, active compounds read low 0.995 | locus YAL040C, strain CLN3, active compounds read low 0.993 | locus YCL061C, strain MRC1 (second series), active compounds read low 0.997 | locus YDR150W, strain NUM1, active compounds read low 1.02 | locus YDR363W, strain ESC2, active compounds read low 0.962 | locus YER002W, strain NOP16, active compounds read low 1 | locus YGR078C, strain PAC10, active compounds read low 0.969 | locus YJR075W, strain HOC1, active compounds read low 1.01 | locus YMR263W, strain SAP30, active compounds read low 1.01 | locus YNL128W, strain TEP1, active compounds read low 0.991 | locus YNL175C, strain NOP13, active compounds read low 0.989 | locus YNL197C, strain WHI3, active compounds read low 0.983 | locus YNL224C, strain SQS1, active compounds read low 0.999 | locus YOR083W, strain WHI5 (second series), active compounds read low 0.989 | locus YPL055C, strain LGE1, active compounds read low 1 | locus YPL241C, strain CIN2, active compounds read low 1
